Reference: PubChem BioAssay AID1159580 (chemical genetic matrix, 2015)
The whole screen tested about 5,500 compounds, of which about 2,000 (36%) were called active. Another 18% or so got no clear call; they are omitted. Cut-off read from the data, not from the text of the source: active = normalized growth mostly below about 0.91 (no sharp cut-off); inconclusive = no clear call, values can overlap the other calls; inactive = mostly above about 0.92. The list shows a part of the results.

Assay: chemical genetic growth profiling, strain panel (AID 1159580);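 note: tested at 20 µM; growth read once vehicle control cultures reached saturation at 30 °C; 1 = growth at the plate median or of vehicle wells; lower values mean less growth of the strain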
Details: S. cerevisiae deletion strains, growth OD

Measured: normalized growth

O=C(/C=C/c1ccc2c(c1)OCO2)Nc1ccc(Br)cc1
inactive: locus YAR019C, strain CDC15, active compounds read low 0.962 | locus YBL105C, strain PKC1, active compounds read low 0.962 | locus YBR135W, strain CKS1, active compounds read low 0.972 | locus YBR136W, strain MEC1, active compounds read low 0.961 | locus YBR160W, strain CDC28, active compounds read low 0.967 | locus YDL017W, strain CDC7, active compounds read low 0.964 | locus YDL028C, strain MPS1, active compounds read low 0.962 | locus YDL101C, strain DUN1, active compounds read low 0.955 | locus YDL108W, strain KIN28, active compounds read low 0.961 | locus YDL132W, strain cdc53, active compounds read low 0.96 | locus YDL214C, strain PRR2, active compounds read low 0.922 | locus YDR052C, strain DBF4, active compounds read low 0.953 | locus YDR054C, strain cdc34, active compounds read low 0.958 | locus YDR226W, strain ADK1, active compounds read low 0.968 | locus YDR477W, strain SNF1, active compounds read low 0.962 | locus YER123W, strain YCK3, active compounds read low 0.9 | locus YER133W, strain GLC7, active compounds read low 0.976 | locus YFL009W, strain cdc4, active compounds read low 0.954 | locus YFL029C, strain CAK1, active compounds read low 0.962 | locus YFR003C, strain YPI1, active compounds read low 0.957 | locus YFR019W, strain FAB1, active compounds read low 0.987 | locus YFR028C, strain CDC14, active compounds read low 0.955 | locus YGR040W, strain KSS1, active compounds read low 0.95 | locus YGR052W, strain FMP48, active compounds read low 0.909 | locus YGR092W, strain DBF2, active compounds read low 0.767 | locus YHR030C, strain SLT2, active compounds read low 0.86 | locus YHR079C, strain IRE1, active compounds read low 0.872 | locus YHR082C, strain KSP1, active compounds read low 0.965 | locus YHR205W, strain SCH9, active compounds read low 0.791 | locus YIL147C, strain SLN1, active compounds read low 0.962 | locus YJL095W, strain BCK1, active compounds read low 0.77 | locus YJL128C, strain PBS2, active compounds read low 0.918 | locus YJL157C, strain FAR1, active compounds read low 0.974 | locus YJR016C, strain ILV3, active compounds read low 0.958 | locus YJR066W, strain TOR1 (second series), active compounds read low 0.972 | locus YJR066W, strain TOR1, active compounds read low 0.912 | locus YKL048C, strain ELM1, active compounds read low 0.931 | locus YKL067W, strain YNK1, active compounds read low 0.932 | locus YKL101W, strain HSL1, active compounds read low 0.933 | locus YKL193C, strain SDS22, active compounds read low 0.954 | locus YKL203C, strain TOR2, active compounds read low 1.03 | locus YLR133W, strain CKI1, active compounds read low 0.96 | locus YLR403W, strain SFP1, active compounds read low 0.927 | locus YML070W, strain DAK1, active compounds read low 0.9 | locus YMR001C, strain CDC5, active compounds read low 0.957 | locus YMR205C, strain PFK2 (second series), active compounds read low 0.938 | locus YMR277W, strain FCP1, active compounds read low 0.959 | locus YNL006W, strain LST8, active compounds read low 0.974 | locus YNL020C, strain ARK1, active compounds read low 0.955 | locus YNL161W, strain CBK1, active compounds read low 0.971 | locus YNL183C, strain NPR1, active compounds read low 0.889 | locus YNL207W, strain RIO2, active compounds read low 0.953 | locus YNL222W, strain SSU72, active compounds read low 0.966 | locus YNL307C, strain MCK1 (second series), active compounds read low 0.854 | locus YOL078W, strain AVO1, active compounds read low 0.945 | locus YOL136C, strain PFK27, active compounds read low 0.889 | locus YOR061W, strain CKA2, active compounds read low 0.973 | locus YOR119C, strain RIO1, active compounds read low 1.02 | locus YOR231W, strain MKK1, active compounds read low 0.847 | locus YOR329C, strain SCD5, active compounds read low 0.963 | locus YPL031C, strain PHO85, active compounds read low 0.962 | locus YPL153C, strain RAD53, active compounds read low 0.97 | locus YPL204W, strain HRR25, active compounds read low 0.95 | locus YPL209C, strain IPL1, active compounds read low 0.963 | locus YPL256C, strain CLN2, active compounds read low 0.954 | locus YPR025C, strain CCL1, active compounds read low 0.958 | locus YPR106W, strain ISR1, active compounds read low 0.946 | locus YPR111W, strain DBF20, active compounds read low 0.925 | strain NNK1, active compounds read low 0.939 | strain TSCII, active compounds read low 0.968
active: locus YLR113W, strain HOG1, active compounds read low 0.754
